High-throughput results: PubChem, National Center for Advancing Translational Sciences (NCATS)
Pf growth 96h: Primary qHTS for delayed death inhibitors of the malarial parasite plastid, 96 hour incubation | P. falciparum luciferase reporter growth, 96 h | Potency, µM (highest dose often 28.7 µM), inactives show top-dose activity change, negative = inhibition, most hits filed as inhibitors | actives 6.9% (n = 320,000); active = well fitted inhibition curve with a large enough effect; inconclusive = small, poorly fitted or top-dose-only effect, or another doubt; inactive = no such curve, though single readings can be large or run the other way; also: potency is read from the fitted curve at half-maximal effect; % is scaled to controls: 0 for no effect and ±100 for the full control effect
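Compounds incubated with erythrocytes infected by luciferase-expressing P. falciparum (2% hematocrit, 0.05% parasitemia final) for 96 hours, 37 C in 5% CO2. Growth inhibition scored as decreased luciferase luminescence.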
Pf growth 48h: Primary qHTS for delayed death inhibitors of the malarial parasite plastid, 48 hour incubation; P. falciparum luciferase growth in erythrocytes, 48 h; Potency, µM (series often up to 28.7 µM), inactives show at the highest dose activity change, negative = inhibition, most hits filed as inhibitors; actives 5.9% (n = 310,000); AID 504832, 2011; active = well fitted inhibition curve with a large enough effect; inconclusive = small, poorly fitted or top-dose-only effect, or another doubt; inactive = no such curve, though single readings can be large or run the other way; also: potency is read from the fitted curve at half-maximal effect; % is scaled to controls: 0 for no effect and ±100 for the full control effect
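Firefly luciferase activity from engineered P. falciparum reports growth; inhibitors lower the luminescent signal. Cultures contained 2% hematocrit erythrocytes at 0.1% final parasitemia.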
NS1 function inh: qHTS Assay for Inhibitors of Influenza NS1 Protein Function | Potency, µM (highest dose often 46.1 µM), inactives show top-dose activity, positive = more growth | actives 0.4% (n = 270,000) | AID 2326, 2010; also: potency is read from the fitted curve at half-maximal effect; actives are rising curves; nearly all actives have a fitted effect of over 50% in size
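Compounds were scored for reversing the slow growth caused by influenza A NS1 in S. cerevisiae, measured by optical density at 600 nm. Assay medium contained 2% galactose at pH 6.0; NS1-free yeast of the same strain were the positive control.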
CHX counter: Cycloheximide Counterscreen for Small Molecule Inhibitors of Shiga Toxin; cell reporter, cycloheximide protein synthesis inhibition counterscreen; AID 2314, 2010; max response, %; actives 12% (n = 300,000); in the data active = max response mostly above about 13%, no sharp cut-off; inactive = mostly below about 14%; also: read at 38.3 µM for the half of the compounds with a filed dose; 0% is about no effect
Shiga toxin inh: A qHTS for Small Molecule Inhibitors of Shiga Toxin. Vero cells, Shiga toxin protein synthesis inhibition reporter. inhibition, % at 38.7 µM. actives 9.2% (n = 290,000); in the data active = inhibition mostly above about 28%, no sharp cut-off; inactive = mostly below about 43%; also: 0% is about no effect
SARS PLP yeast: qHTS of Yeast-based Assay for SARS-CoV PLP; S. cerevisiae expressing SARS-CoV PLpro, growth rescue; Potency, µM (top dose mostly 32.9 µM), for inactives: top-dose activity, positive = growth rescue, hits mostly activators; actives 0.19% (n = 330,000); also: potency is read from the fitted curve at half-maximal effect; 0% is about no effect; nearly all actives have a fitted effect of over 55% in size
Starred values were filed as active, the others as inactive; i = inactive; ? = inconclusive; . = no result shown. An excerpt weighted towards active compounds, which were near 21% of everything screened. Unless noted, calls follow the shape of the full dose curve.

SMILES	Pf growth 96h	Pf growth 48h	NS1 function inh	CHX counter	Shiga toxin inh	SARS PLP yeast
COc1cc(OC)c2c(C)cc(=O)oc2c1C(CCN1CCOCC1)c1ccc(N(C)C)cc1 (configuration not stated)	?	10.4µM*	-11.2%	-5.9	-14.0	0.2%
Cn1cccc1C(=O)OCC(=O)N1c2ccccc2NC(=O)C1(C)C	-22.3%	3.0%	.	-2.9	-13.1	1.5%
CN(C)C(=O)CN1CCN(Cc2cn(C)nc2-c2ccc3c(c2)OCCO3)CC1	10.4µM*	10.2%	6.7%	-1.8	-10.3	0.3%
Cn1cc(C(CO)Cc2ccccc2)c2ccccc21 (configuration not stated)	-27.7%	?	.	.	.	0.3%
Cn1ccc(C(=O)Nc2sc3c(c2C#N)CCC3)n1	76.7%	0.8%	-28.3%	15.9*	12.1	-4.5%
O=C(Nc1ccc(Cl)cc1C(F)(F)F)C(Sc1nnc(-c2cccs2)o1)c1ccccc1 (configuration not stated)	?	6.3%	24.6%	29.1*	88.7*	-6.8%
O=C(Nc1ccc(Cl)cn1)c1ccc(Oc2ccccc2)cc1	?	90.4%	-29.1%	34.4*	32.2*	-16.1%
CN(Cc1nc(-c2cccs2)no1)CC1(N2CCOCC2)CCCCC1	-7.6%	?	1.7%	7.0	1.4	-0.1%
CCN(CC)S(=O)(=O)c1cc(NC(=O)C(=O)c2c(-c3ccccc3)cc3ccccn23)ccc1C	11.7µM*	.	?	-1.8	1.4	-5.5%
Cc1cc2nc(/N=C(\N)NC(=O)N3c4ccccc4Sc4ccccc43)nc(C)c2cc1C	?	8.28µM*	16.3%	-3.1	-2.5	-16.7%
COc1ccccc1NS(=O)(=O)c1ccc(C)c(C(=O)N2CCCC2)c1	19.6%	-25.8%	.	.	.	-0.2%
COc1ccc(NC(=O)CCOc2ccccc2C)cc1S(=O)(=O)N1CCCCC1	?	11.7µM*	.	.	.	3.3%
O=C(O)c1ccc2c(c1)N(Cc1ccccc1)C(=O)c1ccccc1S2	12.7%	2.6%	1.5%	0.7	13.1	0.3%
COc1ccc(CCNC(=O)c2ccc(Cl)c(S(=O)(=O)N(C)c3ccccc3)c2)cc1	10.4µM*	?	-0.5%	5.2	8.4	-2.3%
O=C(Nc1ccc2oc(-c3ccccc3F)nc2c1)c1ccc2c(c1)OCCO2	4.8%	-6.1%	-13.0%	27.8*	71.9*	-3.6%
CCC(CC)C(=O)c1c[nH]c(C(=O)NCc2cccnc2)c1	58.7%	-9.6%	.	9.5	-6.3	0.0%
Cc1ccc2c(c1)NC(=O)c1cccnc1N2	i	215.1%	-12.9%	50.5*	96.7	0.2%
CCOC(=O)N1CCN(CC(=O)Nc2ccc(F)c(F)c2)CC1	16.6%	15.8%	.	-2.1	-5.5	0.9%
CC(C)N(C(=O)[C@H]1CC(CC(=O)NCCC2=CCCCC2)C(=O)N2CCc3c([nH]c4ccccc34)[C@]12C)C(C)C (some centres not stated)	.	.	.	.	.	-1.6%
CC(=O)c1ccc(Oc2ncnc3sccc23)cc1	149.2%	284.0%	.	48.1*	79.5*	1.2%
CCOc1ccc(S(=O)(=O)Nc2ccccc2C(=O)NCC2CCCO2)cc1 (configuration not stated)	9.3%	.	-3.3%	-2.3	-16.4	4.1%
O=[N+]([O-])c1ccc(N2CCN(CC3CCCCC3)CC2)cc1	-7.0%	21.1%	-5.1%	-4.0	.	-4.3%
CCN(CC(=O)N1CCCC1)S(=O)(=O)c1ccc(OC)cc1	-24.5%	6.3%	7.5%	-2.1	-0.7	-0.3%
CCCCCCc1ccc(-c2ncc(N)cn2)cc1	237.0%	297.4%	-3.3%	59.7*	121.9*	-21.5%
CCCCC1=NN2CCS(=O)(=O)N=C2S1	30.5%	25.3%	.	-6.0	-1.9	11.8%
Cc1ccc(NC(=O)c2ccco2)cc1C	13.1%	226.4%	-155.9%	37.1*	83.9*	-34.1%
C=CCn1cccc(C(=O)Nc2cc(OC)ccc2OC)c1=O	?	?	.	16.2	17.8	-3.7%
CCN1C(=O)/C(=C\c2ccncc2)SC1=S	39.0%	-0.3%	-38.1%	1.3	-5.5	-1.2%
